The text below walks through data of paper PMC7862700, “An all-to-all approach to the identification of sequence-specific readers for epigenetic DNA modifications on cytosine”.

Common to all, as to test: DAPPL (digital affinity profiling via proximity ligation, sequencing); 10 mM Tris-HCl pH 7.5, 50 mM NaCl, 1 mM DTT, 4% glycerol, room temperature, 30 min; GST-TFs on glutathione beads, 16-mer random dsDNA library, 0.1% formaldehyde crosslink after washing; high values mean tight binding
In one experiment the target is T1, FEV (Homo sapiens, UniProt Q99581 1-238).
T1 sequence: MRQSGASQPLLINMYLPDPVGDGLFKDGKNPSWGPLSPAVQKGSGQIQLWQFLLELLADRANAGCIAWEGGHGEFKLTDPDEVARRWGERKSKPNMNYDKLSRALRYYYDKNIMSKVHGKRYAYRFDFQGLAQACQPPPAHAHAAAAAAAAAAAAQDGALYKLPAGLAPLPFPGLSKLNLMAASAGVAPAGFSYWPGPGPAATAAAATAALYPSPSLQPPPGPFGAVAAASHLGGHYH
Particulars: protein: recombinant; tags: N-terminal GST; dsDNA, one strand shown. In short, it runs like this: (§1)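 Binding signal is given per hexamer as its read frequency for a factor divided by its frequency in the tag-only sample. GST-fused human transcription factors were expressed in yeast, captured on glutathione beads, barcoded with DNA and pooled with that sample, then incubated with 200 nmole of a 16-mer random double-stranded DNA library in Tris/NaCl/DTT/glycerol buffer for 30 min at room temperature. The pools were then washed, crosslinked, proximity-ligated, amplified by PCR and sequenced on an Illumina NextSeq500.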

A further experiment has as its target ETV5 (Homo sapiens, UniProt P41161 1-510). Conditions: protein: recombinant; tags: N-terminal GST; dsDNA, one strand shown. Put shortly:
as §1

The target in the next experiment is HSF1 (Homo sapiens, UniProt Q00613 1-529). Conditions: protein: recombinant; tags: N-terminal GST; chain copies: 3; dsDNA, one strand shown. Put shortly:
as §1

Another experiment has as its target T2, SPIC (Homo sapiens, UniProt Q8N5J4 1-248).
T2 sequence: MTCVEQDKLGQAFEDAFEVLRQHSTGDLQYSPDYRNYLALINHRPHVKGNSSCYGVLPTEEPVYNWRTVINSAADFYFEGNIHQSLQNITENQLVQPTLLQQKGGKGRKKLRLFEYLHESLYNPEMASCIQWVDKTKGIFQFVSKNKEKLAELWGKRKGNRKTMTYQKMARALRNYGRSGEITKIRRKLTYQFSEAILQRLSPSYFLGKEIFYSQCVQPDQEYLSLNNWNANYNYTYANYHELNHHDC
Conditions: protein: recombinant; tags: N-terminal GST; dsDNA, one strand shown. In short, it runs like this:
as §1

The target in a further experiment is ELF4 (Homo sapiens, UniProt Q99607 1-663). Conditions: protein: recombinant; tags: N-terminal GST; dsDNA, one strand shown. In short, it runs like this: as §1
ELF4, sequence (Q99607 whole entry): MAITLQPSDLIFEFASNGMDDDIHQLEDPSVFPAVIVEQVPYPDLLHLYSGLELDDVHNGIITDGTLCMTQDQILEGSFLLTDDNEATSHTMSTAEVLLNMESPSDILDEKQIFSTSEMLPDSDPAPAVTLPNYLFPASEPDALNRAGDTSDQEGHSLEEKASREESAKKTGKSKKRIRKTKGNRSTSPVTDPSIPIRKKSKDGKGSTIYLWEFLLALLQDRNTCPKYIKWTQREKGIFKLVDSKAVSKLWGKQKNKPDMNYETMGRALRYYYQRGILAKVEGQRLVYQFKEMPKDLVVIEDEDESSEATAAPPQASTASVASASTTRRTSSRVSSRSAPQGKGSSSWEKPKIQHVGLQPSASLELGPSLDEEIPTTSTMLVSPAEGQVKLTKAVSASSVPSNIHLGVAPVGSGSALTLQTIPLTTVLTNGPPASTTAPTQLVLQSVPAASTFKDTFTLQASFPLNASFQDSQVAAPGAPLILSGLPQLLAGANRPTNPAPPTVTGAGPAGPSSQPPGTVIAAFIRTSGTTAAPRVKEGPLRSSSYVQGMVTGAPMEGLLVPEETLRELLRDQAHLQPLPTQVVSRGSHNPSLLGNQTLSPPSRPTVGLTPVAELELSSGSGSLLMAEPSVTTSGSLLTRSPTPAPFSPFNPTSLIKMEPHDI
A further experiment has as its target T3, ELK4 (Homo sapiens, UniProt P28324-2 1-405).
T3 sequence: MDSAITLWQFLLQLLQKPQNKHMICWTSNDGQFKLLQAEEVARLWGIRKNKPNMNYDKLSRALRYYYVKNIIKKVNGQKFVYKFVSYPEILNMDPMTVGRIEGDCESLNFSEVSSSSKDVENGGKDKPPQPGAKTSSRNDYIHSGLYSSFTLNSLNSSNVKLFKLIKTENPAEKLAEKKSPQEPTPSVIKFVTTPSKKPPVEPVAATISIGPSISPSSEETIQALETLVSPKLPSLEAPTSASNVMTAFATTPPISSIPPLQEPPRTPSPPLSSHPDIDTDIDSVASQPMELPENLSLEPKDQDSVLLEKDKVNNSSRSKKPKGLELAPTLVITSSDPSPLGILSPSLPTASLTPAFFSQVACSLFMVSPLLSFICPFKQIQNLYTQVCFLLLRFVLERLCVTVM
Conditions: protein: recombinant; tags: N-terminal GST; dsDNA, one strand shown. In short, it runs like this: as §1

In the next experiment the target is T4, ETV2 (Homo sapiens, UniProt O00321 1-342).
T4 sequence: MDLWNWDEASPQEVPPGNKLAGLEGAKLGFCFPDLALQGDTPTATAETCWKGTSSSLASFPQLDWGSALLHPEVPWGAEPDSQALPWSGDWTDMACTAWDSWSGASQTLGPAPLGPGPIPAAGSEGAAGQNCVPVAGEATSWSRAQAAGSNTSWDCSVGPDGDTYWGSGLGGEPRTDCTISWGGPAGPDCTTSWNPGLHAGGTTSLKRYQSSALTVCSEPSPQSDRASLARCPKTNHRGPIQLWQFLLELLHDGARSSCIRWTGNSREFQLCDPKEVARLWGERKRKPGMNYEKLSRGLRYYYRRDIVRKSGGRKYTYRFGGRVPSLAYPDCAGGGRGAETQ
Conditions: protein: recombinant; tags: N-terminal GST; dsDNA, one strand shown. Put shortly:
as §1

The next experiment deals with T5, ELF3 (Homo sapiens, UniProt P78545 1-371).
T5 sequence: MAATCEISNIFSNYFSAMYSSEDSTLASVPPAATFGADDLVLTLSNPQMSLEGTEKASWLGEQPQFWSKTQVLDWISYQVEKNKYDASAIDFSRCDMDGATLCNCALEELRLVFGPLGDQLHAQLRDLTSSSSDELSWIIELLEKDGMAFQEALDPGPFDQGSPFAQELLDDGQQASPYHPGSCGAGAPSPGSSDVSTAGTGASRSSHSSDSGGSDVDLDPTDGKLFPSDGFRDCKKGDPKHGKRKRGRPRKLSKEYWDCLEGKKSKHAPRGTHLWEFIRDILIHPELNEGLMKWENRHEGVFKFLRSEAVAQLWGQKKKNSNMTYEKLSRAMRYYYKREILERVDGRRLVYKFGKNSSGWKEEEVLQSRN
Particulars: protein: recombinant; tags: N-terminal GST; dsDNA, one strand shown. In short, it runs like this: as §1

The next experiment addresses CRX (Homo sapiens, UniProt O43186 1-299). Conditions: protein: recombinant; tags: N-terminal GST; dsDNA, one strand shown. In short, it runs like this: as §1
The target in a further experiment is ETV1 (Homo sapiens, UniProt P50549 1-477). Particulars: protein: recombinant; tags: N-terminal GST; dsDNA, one strand shown. In short, it runs like this: as §1
ETV1, sequence (P50549 whole entry): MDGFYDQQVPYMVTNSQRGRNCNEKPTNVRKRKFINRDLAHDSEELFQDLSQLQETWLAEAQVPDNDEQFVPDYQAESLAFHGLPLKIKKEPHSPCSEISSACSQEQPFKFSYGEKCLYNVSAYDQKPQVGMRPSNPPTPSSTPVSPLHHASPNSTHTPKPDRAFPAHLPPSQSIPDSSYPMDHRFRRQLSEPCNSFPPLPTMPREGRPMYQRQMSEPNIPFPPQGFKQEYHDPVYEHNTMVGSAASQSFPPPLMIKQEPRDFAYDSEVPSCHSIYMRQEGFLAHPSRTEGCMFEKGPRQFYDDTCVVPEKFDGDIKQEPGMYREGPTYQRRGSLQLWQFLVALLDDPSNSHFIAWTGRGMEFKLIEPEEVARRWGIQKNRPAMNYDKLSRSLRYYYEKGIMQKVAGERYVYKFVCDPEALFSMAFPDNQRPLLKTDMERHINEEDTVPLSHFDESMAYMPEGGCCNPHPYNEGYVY
The next experiment concerns the target T6, ERF (Homo sapiens, UniProt P50548 1-548).
T6 sequence: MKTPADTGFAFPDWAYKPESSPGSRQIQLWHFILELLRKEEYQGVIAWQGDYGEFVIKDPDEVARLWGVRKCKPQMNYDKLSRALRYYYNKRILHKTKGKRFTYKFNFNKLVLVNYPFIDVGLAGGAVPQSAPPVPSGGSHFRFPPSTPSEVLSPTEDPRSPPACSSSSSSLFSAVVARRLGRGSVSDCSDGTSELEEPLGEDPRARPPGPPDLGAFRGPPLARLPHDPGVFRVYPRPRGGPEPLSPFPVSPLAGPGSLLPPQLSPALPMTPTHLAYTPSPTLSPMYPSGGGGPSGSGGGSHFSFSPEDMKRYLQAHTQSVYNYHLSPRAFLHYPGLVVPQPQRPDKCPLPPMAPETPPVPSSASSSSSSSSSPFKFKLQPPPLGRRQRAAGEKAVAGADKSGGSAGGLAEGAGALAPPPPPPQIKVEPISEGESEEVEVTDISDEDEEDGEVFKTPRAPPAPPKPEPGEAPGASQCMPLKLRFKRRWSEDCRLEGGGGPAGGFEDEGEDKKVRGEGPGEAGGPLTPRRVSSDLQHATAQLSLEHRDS
Conditions: protein: recombinant; tags: N-terminal GST; dsDNA, one strand shown. In short, it runs like this:
as §1

In another experiment the target is T7, ETV3L (Homo sapiens, UniProt Q6ZN32 1-361).
T7 sequence: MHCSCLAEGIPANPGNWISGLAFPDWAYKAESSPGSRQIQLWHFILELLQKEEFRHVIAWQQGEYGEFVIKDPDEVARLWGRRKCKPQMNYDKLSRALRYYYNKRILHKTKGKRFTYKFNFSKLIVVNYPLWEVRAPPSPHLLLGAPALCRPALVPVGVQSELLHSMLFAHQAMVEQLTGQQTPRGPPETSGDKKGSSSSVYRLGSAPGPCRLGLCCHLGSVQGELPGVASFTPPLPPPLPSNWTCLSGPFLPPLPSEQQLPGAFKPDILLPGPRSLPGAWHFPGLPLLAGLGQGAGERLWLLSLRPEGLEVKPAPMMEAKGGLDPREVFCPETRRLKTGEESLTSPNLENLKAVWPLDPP
Conditions: protein: recombinant; tags: N-terminal GST; dsDNA, one strand shown. Put shortly: as §1

Another experiment has as its target T8, ETS2 (Homo sapiens, UniProt P15036 1-469).
T8 sequence: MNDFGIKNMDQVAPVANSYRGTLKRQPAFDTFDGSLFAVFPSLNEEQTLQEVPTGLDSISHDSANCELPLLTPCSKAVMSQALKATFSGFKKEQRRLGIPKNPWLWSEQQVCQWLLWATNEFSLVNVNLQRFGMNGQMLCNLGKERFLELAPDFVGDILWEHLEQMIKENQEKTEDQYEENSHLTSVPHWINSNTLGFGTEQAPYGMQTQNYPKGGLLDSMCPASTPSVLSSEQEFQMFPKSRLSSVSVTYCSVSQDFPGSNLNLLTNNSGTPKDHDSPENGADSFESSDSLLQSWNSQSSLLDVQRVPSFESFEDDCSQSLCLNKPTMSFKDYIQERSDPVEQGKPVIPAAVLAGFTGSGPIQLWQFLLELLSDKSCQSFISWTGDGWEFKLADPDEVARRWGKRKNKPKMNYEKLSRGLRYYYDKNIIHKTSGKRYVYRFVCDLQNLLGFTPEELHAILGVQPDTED
Conditions: protein: recombinant; tags: N-terminal GST; dsDNA, one strand shown. In short, it runs like this: as §1

A further experiment concerns the target T9, SPDEF (Homo sapiens, UniProt O95238 1-335).
T9 sequence: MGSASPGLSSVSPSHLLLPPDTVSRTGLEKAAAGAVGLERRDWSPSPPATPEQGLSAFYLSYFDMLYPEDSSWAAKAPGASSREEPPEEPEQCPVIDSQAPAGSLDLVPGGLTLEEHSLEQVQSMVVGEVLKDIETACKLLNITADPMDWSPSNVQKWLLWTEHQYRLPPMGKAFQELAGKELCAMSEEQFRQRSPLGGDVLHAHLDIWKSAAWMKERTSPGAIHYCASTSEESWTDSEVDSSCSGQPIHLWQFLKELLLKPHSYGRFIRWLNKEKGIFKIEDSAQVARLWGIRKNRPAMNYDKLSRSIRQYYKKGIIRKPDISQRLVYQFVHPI
Conditions: protein: recombinant; tags: N-terminal GST; dsDNA, one strand shown. In short, it runs like this: as §1

The target of the next experiment is T10, ETV7 (Homo sapiens, UniProt Q9Y603 1-341).
T10 sequence: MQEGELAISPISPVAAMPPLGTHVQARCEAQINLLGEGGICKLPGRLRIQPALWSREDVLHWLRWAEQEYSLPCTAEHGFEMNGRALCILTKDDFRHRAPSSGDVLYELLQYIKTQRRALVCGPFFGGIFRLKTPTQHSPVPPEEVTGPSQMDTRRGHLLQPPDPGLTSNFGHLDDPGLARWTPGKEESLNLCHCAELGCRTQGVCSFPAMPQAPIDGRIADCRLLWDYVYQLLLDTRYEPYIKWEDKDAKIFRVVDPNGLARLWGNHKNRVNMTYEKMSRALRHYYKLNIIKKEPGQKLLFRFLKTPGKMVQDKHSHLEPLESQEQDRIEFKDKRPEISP
Particulars: protein: recombinant; tags: N-terminal GST; dsDNA, one strand shown. Put shortly: as §1

In a further experiment the target is T11, ELF5 (Homo sapiens, UniProt Q9UKW6-2 1-255).
T11 sequence: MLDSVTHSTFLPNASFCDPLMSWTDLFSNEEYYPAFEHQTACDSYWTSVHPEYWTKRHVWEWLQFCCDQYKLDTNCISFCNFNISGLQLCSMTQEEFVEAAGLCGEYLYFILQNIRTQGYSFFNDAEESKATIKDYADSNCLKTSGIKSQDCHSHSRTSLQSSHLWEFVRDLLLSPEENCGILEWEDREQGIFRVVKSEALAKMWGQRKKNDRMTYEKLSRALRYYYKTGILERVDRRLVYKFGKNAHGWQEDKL
Particulars: protein: recombinant; tags: N-terminal GST; dsDNA, one strand shown. In short, it runs like this: as §1

The target of another experiment is T12, ETV3 (Homo sapiens, UniProt P41162-2 1-143).
T12 sequence: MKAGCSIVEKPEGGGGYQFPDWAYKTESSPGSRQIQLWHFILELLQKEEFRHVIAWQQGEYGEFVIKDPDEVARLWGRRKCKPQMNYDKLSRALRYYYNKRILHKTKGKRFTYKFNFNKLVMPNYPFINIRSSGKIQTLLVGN
Particulars: protein: recombinant; tags: N-terminal GST; dsDNA, one strand shown. Put shortly:
as §1

Another experiment addresses ETV6 (Homo sapiens, UniProt P41212 1-452). Particulars: protein: recombinant; tags: N-terminal GST; dsDNA, one strand shown. Put shortly: as §1

CRX, sequence (O43186 whole entry): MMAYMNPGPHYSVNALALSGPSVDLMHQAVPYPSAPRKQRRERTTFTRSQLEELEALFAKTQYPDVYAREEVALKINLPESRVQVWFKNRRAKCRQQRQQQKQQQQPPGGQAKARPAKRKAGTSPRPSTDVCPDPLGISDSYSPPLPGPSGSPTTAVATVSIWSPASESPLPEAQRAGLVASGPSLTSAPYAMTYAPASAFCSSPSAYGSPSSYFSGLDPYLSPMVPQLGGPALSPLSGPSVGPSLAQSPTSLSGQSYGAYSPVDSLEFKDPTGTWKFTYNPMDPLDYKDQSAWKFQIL
HSF1, sequence (Q00613 whole entry): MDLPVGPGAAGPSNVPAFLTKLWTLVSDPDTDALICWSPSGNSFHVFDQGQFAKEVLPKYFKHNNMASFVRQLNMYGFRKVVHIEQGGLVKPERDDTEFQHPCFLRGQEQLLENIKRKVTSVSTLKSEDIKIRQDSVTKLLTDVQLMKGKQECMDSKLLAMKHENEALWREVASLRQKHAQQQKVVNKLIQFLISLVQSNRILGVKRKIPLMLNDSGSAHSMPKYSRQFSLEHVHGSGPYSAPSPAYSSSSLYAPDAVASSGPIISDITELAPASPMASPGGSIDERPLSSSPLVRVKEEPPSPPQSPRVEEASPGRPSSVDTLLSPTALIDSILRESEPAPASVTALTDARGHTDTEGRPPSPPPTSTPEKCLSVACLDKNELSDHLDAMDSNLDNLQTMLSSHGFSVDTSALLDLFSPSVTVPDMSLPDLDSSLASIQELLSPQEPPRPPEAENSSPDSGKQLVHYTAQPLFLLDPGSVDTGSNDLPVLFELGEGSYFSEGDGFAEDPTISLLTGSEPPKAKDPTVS
ETV5, sequence (P41161 whole entry): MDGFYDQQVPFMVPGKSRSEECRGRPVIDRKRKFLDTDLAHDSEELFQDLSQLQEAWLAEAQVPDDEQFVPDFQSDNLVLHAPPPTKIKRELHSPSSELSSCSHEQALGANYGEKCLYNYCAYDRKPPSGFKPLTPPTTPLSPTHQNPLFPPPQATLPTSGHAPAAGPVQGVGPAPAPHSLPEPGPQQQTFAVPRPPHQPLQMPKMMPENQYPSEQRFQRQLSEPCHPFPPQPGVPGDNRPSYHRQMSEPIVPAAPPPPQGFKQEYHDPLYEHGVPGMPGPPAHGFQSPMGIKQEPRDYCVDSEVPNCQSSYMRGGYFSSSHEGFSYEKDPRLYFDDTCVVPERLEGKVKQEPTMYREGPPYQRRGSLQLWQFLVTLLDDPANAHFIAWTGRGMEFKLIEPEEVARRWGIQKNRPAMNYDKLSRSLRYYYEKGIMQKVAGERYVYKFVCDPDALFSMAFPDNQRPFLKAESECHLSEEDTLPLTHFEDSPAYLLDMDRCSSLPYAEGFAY
ETV6, sequence (P41212 whole entry): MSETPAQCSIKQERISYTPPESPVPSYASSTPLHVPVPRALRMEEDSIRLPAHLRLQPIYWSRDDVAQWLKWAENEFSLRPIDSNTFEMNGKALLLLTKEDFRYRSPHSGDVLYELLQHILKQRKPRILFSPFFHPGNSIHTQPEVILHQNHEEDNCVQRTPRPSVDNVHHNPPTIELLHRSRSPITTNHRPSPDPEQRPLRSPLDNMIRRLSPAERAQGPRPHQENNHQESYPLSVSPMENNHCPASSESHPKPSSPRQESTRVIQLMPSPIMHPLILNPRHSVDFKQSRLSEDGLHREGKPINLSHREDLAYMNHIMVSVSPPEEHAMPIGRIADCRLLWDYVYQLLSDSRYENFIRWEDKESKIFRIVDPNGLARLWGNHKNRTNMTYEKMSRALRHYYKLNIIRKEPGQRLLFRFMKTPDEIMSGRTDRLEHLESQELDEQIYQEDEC

In the case of ATGGAT, the binding signal with FEV was 1.04 fold enrichment (6-mer frequency, TF over GST control); in the experiment with ETV5, 1.07 fold enrichment (6-mer frequency, TF over GST control); with HSF1, 1.26 fold enrichment (6-mer frequency, TF over GST control); with SPIC, 1.21 fold enrichment (6-mer frequency, TF over GST control); with ELF4 it was 1.11 fold enrichment (6-mer frequency, TF over GST control); with ELK4, 1.14 fold enrichment (6-mer frequency, TF over GST control). The binding signal in the experiment with ETV2 is 1.06 fold enrichment (6-mer frequency, TF over GST control); with ELF3 it was 1.09 fold enrichment (6-mer frequency, TF over GST control); with CRX, 1.6 fold enrichment (6-mer frequency, TF over GST control); with ETV1, 1.06 fold enrichment (6-mer frequency, TF over GST control); with ERF, 1.09 fold enrichment (6-mer frequency, TF over GST control); in the experiment with ETV3L it was 1.16 fold enrichment (6-mer frequency, TF over GST control). Besides, the binding signal with ETS2 was 1.09 fold enrichment (6-mer frequency, TF over GST control); in the experiment with SPDEF it was 1.01 fold enrichment (6-mer frequency, TF over GST control); in the experiment with ETV7, 1.16 fold enrichment (6-mer frequency, TF over GST control); with ELF5 it was 1.06 fold enrichment (6-mer frequency, TF over GST control); in the experiment with ETV3, 1.11 fold enrichment (6-mer frequency, TF over GST control); with ETV6, 1.09 fold enrichment (6-mer frequency, TF over GST control).
